Compounds with a hit are over-represented: about 1.6% of the library has one in this group of screens.
KCNQ2 pot – potentiators of rat KCNQ2 potassium channel. O88943. CHO-K1 KCNQ2, FluxOR thallium flux fluorescence; active compounds read high. B-score at 10 µM. actives 0.54% (n = 310,000);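 active = fluorescence ratio B-score at least 3 SD of library B-scores, with initial fluorescence B-score within 3 of them, cut at about 5.3 in these data; same plate scores as AID 2156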;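 note: B-score of peak minus minimum over baseline fluorescence ratio after K+ and Tl+ stimulus; positive B-score means potentiation of KCNQ2 with more thallium influx and brighter signal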
Target sequence (O88943 whole entry, looked up): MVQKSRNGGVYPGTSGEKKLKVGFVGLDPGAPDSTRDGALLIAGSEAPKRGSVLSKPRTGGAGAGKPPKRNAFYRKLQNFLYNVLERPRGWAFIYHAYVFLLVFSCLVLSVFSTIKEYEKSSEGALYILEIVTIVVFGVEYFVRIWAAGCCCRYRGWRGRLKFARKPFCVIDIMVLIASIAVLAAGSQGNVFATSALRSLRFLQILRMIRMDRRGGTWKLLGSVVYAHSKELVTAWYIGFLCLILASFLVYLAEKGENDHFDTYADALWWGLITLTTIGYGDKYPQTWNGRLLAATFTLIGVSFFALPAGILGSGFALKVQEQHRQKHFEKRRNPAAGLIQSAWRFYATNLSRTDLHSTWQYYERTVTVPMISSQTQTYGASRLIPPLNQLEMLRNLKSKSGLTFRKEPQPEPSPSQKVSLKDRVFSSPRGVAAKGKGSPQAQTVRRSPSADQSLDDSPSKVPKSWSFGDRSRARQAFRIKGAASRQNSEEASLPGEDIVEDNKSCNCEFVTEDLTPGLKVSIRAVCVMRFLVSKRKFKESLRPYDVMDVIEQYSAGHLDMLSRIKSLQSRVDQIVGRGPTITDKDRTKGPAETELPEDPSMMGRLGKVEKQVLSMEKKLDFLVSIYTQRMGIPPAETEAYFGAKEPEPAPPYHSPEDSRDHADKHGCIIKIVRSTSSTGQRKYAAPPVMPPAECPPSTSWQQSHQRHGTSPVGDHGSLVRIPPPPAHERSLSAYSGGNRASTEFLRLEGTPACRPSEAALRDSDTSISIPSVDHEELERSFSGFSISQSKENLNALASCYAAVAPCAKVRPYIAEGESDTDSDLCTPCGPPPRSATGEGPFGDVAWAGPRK
KCNQ2 inh – KCNQ2 (rat) channel inhibition. O88943. CHO-K1 KCNQ2, FluxOR thallium flux, 20 min; active compounds read low. B-score at 10 µM. actives 1.1% (n = 310,000). AID 2156;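 active = fluorescence ratio B-score at most minus 3 library SDs, with starting brightness B-score within 2 library SDs, cut at about -5.5 in these data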
* hit, by the source's call; i = inactive; . = not tested or not shown.

SMILES	KCNQ2 pot	KCNQ2 inh
COc1cc(NC(=O)c2ccno2)cc(C(=O)Nc2cccc(C(F)(F)F)c2)c1	.	i
COc1ccccc1C(=O)NCCCNC(=O)c1ccccn1	.	i
O=C(CN(C(=O)c1csnn1)c1ccc(Cl)cc1)NCCc1ccccc1	2.81	i
COc1cc(C(=O)Nc2ccc(S(=O)(=O)N3CCOCC3)cc2)c([N+](=O)[O-])cc1OC	0.72	i
CCOC(=O)C1CCN(S(=O)(=O)c2ccc3oc(=O)ccc3c2)CC1	.	i
NNC(=O)c1csc(Cc2c(Cl)sc3ccc(Cl)cc23)n1	1.47	i
COc1ccc(-c2cc3nc(C)cc(N4CC(C)CC(C)C4)n3n2)cc1 (stereo not given)	-6.05	-6.05*
COc1ccc(N2C(=O)C(CN3CCN(C)CC3)C2c2ccccc2)cc1 (stereo not given)	.	i
CN1C(CC(=O)Nc2ccc(Cl)cc2Cl)c2ccccc2CC1(C)C (stereo not given)	.	i
CCc1ccc(NC(=O)CC2C(=O)NCCN2C(=O)c2ccc(F)cc2)cc1 (stereo not given)	0.78	i
CN(C)CCN1C(=O)c2oc3ccccc3c(=O)c2C1c1cccc(Br)c1 (stereo not given)	.	i
COc1ccc2nc(N3C(=O)/C(=C/c4ccccc4)NC3=S)sc2c1	22.7*	i
O=C(CN1C(=O)c2ccccc2C1=O)Nc1cc(C(=O)O)cc(C(=O)O)c1	.	i
N#CC1=C(SCC(=O)c2ccccc2)NC2=C(C(=O)CCC2)C1c1ccco1 (stereo not given)	1.59	i
O=C(NCCCN1CCOCC1)c1cc(-c2ccc(Br)cc2)nc2ccccc12	-6.81	-6.81*
CC(C)(CC(=O)O)CC(=O)N1CCN(c2cc(C(F)(F)F)nc3ccccc23)CC1	0.02	i
CC(C)(C)N(Cc1ccccc1)C(=O)c1cc2ccccc2o1	-5.86	-5.86*
Cn1ncc(C#N)c1/N=C/N1CCCC1	0.14	i
COc1ccccc1N=Cc1c(C)[nH]n(-c2ccc(C)cc2C)c1=O	.	i
N#Cc1ccc(NC(=O)N2CCC(c3nc4c(nnn4Cc4cccc(Cl)c4)c(=O)[nH]3)CC2)cc1	-7.5	-7.5*
CCN1CCN(CCNC(=O)c2ccc(CS(=O)c3ccc(Cl)cc3)o2)CC1 (stereo not given)	1.16	i
CC1CCCC(C)N1c1ccc(S(=O)(=O)N2CCOCC2)cc1Cl (stereo not given)	0.07	i
COc1ccccc1NC(=O)N1CCCC(c2nc3c(nnn3Cc3ccc(C)cc3)c(=O)[nH]2)C1 (stereo not given)	-6.24	-6.24*
O=C(Cn1c(=O)c2cccn2c2cccnc21)N1CCN(c2ccc(Cl)cc2)CC1	-7.64	-7.64*
OCCC1CN(Cc2cc(F)ccc2-n2cccn2)CCN1C1CCCC1 (stereo not given)	.	i
SMILES	KCNQ2 pot	KCNQ2 inh
CCC(=O)Nc1ccc(SC#N)cc1C	0.11	i
CCOC(=O)c1c(N2C(=O)C3C4C=CC(C4)C3C2=O)sc2c1CCC(C)C2 (stereo not given)	6.67*	i
COCc1cc(Sc2ccc(Br)cc2)nc(-c2ccccc2)n1	.	i
Cc1ccc(C)c(CN2CCCN(Cc3cc(C)ccc3C)S2(=O)=O)c1	.	i
COc1ccc(/C(C#N)=C/c2c(-c3ccc(Cl)cc3)nc3c(C)cccn23)cc1	.	i
CC(C(=O)NC1CCCC1)N(C(=O)c1ccc(-c2ccccc2)[nH]1)c1ccccc1F (stereo not given)	-6.45	-6.45*
CC(C)CN(Cc1cc(=O)oc2cc(-c3ccccc3)c(O)cc12)CC(C)C	-7.5	-7.5*
CN1C(=O)[C@@H]2[C@@H]3C[C@@H]([C@H]4ON=C(c5ccccc5OCC#N)[C@@H]34)[C@@H]2C1=O	0.41	i
CC(C)CNS(=O)(=O)c1ccc(CCC(=O)NC2CCCCC2)cc1	.	i
O=C(NC(=S)NCc1cccnc1)c1cc2ccccc2o1	0.85	i
O=C(CN1CCN(c2ccccn2)CC1)Nc1cccc(Cl)c1Cl	-7.24	-7.24*
c1ccc(-c2cn(-c3ccccc3)c3ncnc(NCCCN4CCOCC4)c23)cc1	-5.59	-5.59*
O=C(Cc1ccccc1[N+](=O)[O-])NC1CC2CCC1C2 (stereo not given)	2.62	i
COc1cccc(-c2nc(CS(=O)(=O)CC(=O)NCc3ccccc3)c(C)o2)c1	-5.86	-5.86*
Cn1c(COc2cccc3ccccc23)nnc1SCC(=O)OC1CCCCC1	.	i
COc1ccc(OC)c(S(=O)(=O)NCc2ccccn2)c1	0.43	i
Cc1c(CCOC(=O)C2C3CC4CC(C3)CC2C4)sc[n+]1CC(=O)c1ccc(Br)cc1 (stereo not given)	-7.19	-7.19*
COc1ccc(C(=O)Cn2cnc3ccc(Cl)cc3c2=O)cc1F	0.02	i
Cc1nc2ccc(NC(=O)CCC3CCCC3)cc2s1	4.61	i
Cc1ccc(N(C(=O)c2ccccc2Cl)C2=NC(C)CS2)c(C)c1 (stereo not given)	-6.05	-6.05*
CCc1cc(SC#N)cc(CC)c1NC(=O)CCl	5.33*	i
CN(C)CCNC(=O)c1ccc(COc2ccc(Cl)cc2Cl)cc1	-7.64	-7.64*
Cc1ccc(C)c(N2CCN(S(=O)(=O)c3c(C)[nH]c(C)c3C(=O)N3CCCCC3)CC2)c1	-6.7	-6.7*
O=C(Nc1ccccc1)N1CCc2ccccc21	.	i
CCOc1ccccc1NC(=O)C(NCC1CCCCC1)c1ccccc1 (stereo not given)	-5.78	-5.78*
SMILES	KCNQ2 pot	KCNQ2 inh
O=S(=O)(c1ccccc1)[C@@]1(c2ccc(Br)cc2)C[C@@H]2ON=C(c3ccccc3)[C@@H]2C1	.	i
CCOc1ccc(OCC)c(NC(=O)CN2CCN(c3cc(C)ccc3C)CC2)c1	-5.63	-5.63*
CNC(=O)COC(=O)c1cc(-c2ccco2)nc2ccccc12	.	i
Cc1oc(-c2ccc(Cl)cc2)nc1CN1CCC(C(=O)NCCCN2CCOCC2)CC1	0.21	i
CCOC(=O)c1ccc(N=Nc2c(C)c(C#N)c(O)[nH]c2=O)cc1	0.07	i
COc1cccc(C(=O)NC(=S)N2c3ccccc3CC2C)c1OC (stereo not given)	0.66	i
COc1ccc(NC(=O)C(Sc2nnc(-c3ccncc3)n2-c2ccccc2C)c2ccccc2)cc1Cl (stereo not given)	-5.55	-5.55*
CCOc1ccc(-c2nc(CSCC(=O)NC3CC3)c(C)o2)cc1	0.64	i
O=C(NCc1ccccc1Cl)c1cnccn1	1.22	i
CC(=O)c1c(C)nn(CC(=O)NC2CCCN(Cc3ccc(CC(C)C)cc3)C2)c1C (stereo not given)	0.52	i
COc1cc(O)cc2c1[C@@H]1Oc3c(ccc(O)c3CC=C(C)C)[C@@H]1CO2	-6.46	-6.46*
O=C(c1ccc2ccccc2c1)N1CCN(c2ccc([N+](=O)[O-])c(N3CCOCC3)c2)CC1	.	i
Cn1c(C(C)(O)C(O)c2ccccc2)nc2ccccc21 (stereo not given)	.	i
COc1ccc(S(=O)(=O)NC(C(=O)NCCc2ccccn2)C(C)C)cc1 (stereo not given)	0.34	i
CC12CCC(C/C1=N\N=C1\NC(=O)/C(=C\c3ccc(Cl)cc3)S1)C2(C)C (stereo not given)	13*	i
COc1ccc(S(=O)(=O)Nc2cc3c4c(oc3c3ccccc23)CCCC4=O)cc1	.	i
COc1ccccc1C(=O)NNC(=S)NC(=O)c1sc2ccccc2c1Cl	16.5*	i
CC(C)c1ccc(NC(=O)CN2CCN(C(=O)C3CCCO3)CC2)cc1 (stereo not given)	.	i
CCN(CCO)C(=O)c1ccc2nc(Cc3cccc(Cl)c3)oc2c1	.	i
COc1cccc(N2CCN(C(=O)CN3C(=O)NC(C)(c4ccc5ccccc5c4)C3=O)CC2)c1 (stereo not given)	0.05	i
CN(C(=O)c1ccc(COc2ccccc2Br)o1)c1ccccc1	-6.19	-6.19*
O=c1c2ccccc2sc2ccc(C#CC3(O)CCCCC3)cc12	.	i
COc1cccc(CNC(=O)Nc2cccs2)c1	5.67*	i
COc1cccc(OCc2nnc(SCC(=O)NCc3ccco3)n2CCc2ccccc2)c1	-6.82	-6.82*
Cc1ccccc1Nc1nc(N)nc(CSCC(=O)Nc2cccc(Br)c2)n1	27.2*	i

Assay outcomes: PubChem, Johns Hopkins Ion Channel Center
